Screening results deposited in PubChem by several laboratories.
NCOA1 inh – human NCOA1 inhibition; HEK293 GAL4-SRC1 luciferase reporter, luminescence; inhibition, % at 3.6 µM; hit rate 0.12% among 360,000; AID 588354;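 active means inhibition above the campaign mean plus 3 SD, with each screening campaign given its own cutoff, cut at about 60% in these data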
NCOA2 inhibitor – human SRC2 (NCOA2) inhibition. Q15596. HEK293 GAL4-SRC2 luciferase reporter, luminescence. inhibition, % at 9 µM. hit rate 0.17% among 370,000;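 active means inhibition above the mean inhibition of all tested compounds plus 3 SD, set per campaign, cut at about 52% in these data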
LRH-1 inv ag – inverse agonists of human LRH-1 (NR5A2) | O00482 | HEK293T StAR-luciferase reporter, LRH-1 transfected, 24 h | inhibition, % at 3.6 µM | hit rate 0.13% among 360,000 | AID 602396;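 active means inhibition above the mean inhibition of all tested compounds plus 3 SD, cut at about 73% in these data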
Target sequence (O00482 whole entry, looked up): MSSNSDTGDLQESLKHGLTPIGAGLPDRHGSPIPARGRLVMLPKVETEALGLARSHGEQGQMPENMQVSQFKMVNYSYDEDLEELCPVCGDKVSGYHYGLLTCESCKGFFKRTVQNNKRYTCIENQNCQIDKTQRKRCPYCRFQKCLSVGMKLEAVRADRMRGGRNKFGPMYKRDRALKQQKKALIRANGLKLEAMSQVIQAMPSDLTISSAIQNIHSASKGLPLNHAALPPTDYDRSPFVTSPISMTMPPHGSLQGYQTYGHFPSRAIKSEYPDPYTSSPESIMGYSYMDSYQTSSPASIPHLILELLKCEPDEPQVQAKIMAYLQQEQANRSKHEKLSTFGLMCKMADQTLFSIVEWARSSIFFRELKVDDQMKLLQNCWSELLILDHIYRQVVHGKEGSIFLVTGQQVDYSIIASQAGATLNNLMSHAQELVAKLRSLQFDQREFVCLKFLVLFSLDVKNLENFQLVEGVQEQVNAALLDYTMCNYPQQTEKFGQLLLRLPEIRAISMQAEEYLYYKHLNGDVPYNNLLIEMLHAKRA
Gli-Sufu antag – antagonists of Gli-Sufu signaling | Sufu-KO-LIGHT fibroblasts, Gli luciferase reporter luminescence | inhibition, % at 5 µM | hit rate 0.74% among 340,000;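 active means inhibition above about 55%, limit read from the data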
NR2F2 inh – inhibitors of human COUP-TFII (NR2F2) | P24468 | HEK293T NGFI-A luciferase reporter, luminescence | inhibition, % at 8.6 µM | hit rate 0.7% among 370,000;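 active means inhibition above a per-plate cutoff, mean inhibition of test wells between control levels plus 3 SD, cut at about 38% in these data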;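 further: cells cotransfected with COUP-TFII expression vector driving the NGFI-A reporter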
NCOA3 inh – inhibitors of human steroid receptor coactivator 3 (SRC3); inhibition, % at 3.6 µM; HEK293 GAL4-SRC3 luciferase reporter, luminescence; AID 588352; hit rate 0.17% among 360,000; Q9Y6Q9;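 active means inhibition above a per-campaign cutoff, the mean of all compounds plus 3 SD, cut at about 60% in these data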;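 further: higher means less SRC3-driven luciferase light from the GAL4 reporter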
VP16 Luc counter – inhibits VP16 reporter, flagging COUP-TFII antagonist hits. shares compounds with NR2F2 inh. HEK293 Gal4-VP16 luciferase reporter, luminescence. inhibition, % at 8.5 µM. hit rate 25% among 2,500; in the data active means inhibition above about 13%
COUP-TFII conf – COUP-TFII (NR2F2) inhibition, confirmation assay. shares compounds with NR2F2 inh. inhibition, % at 8.5 µM. hit rate 45% among 2,500. HEK293 NGFI-A luciferase reporter, luminescence;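 active means mean inhibition over three repeats above a set limit taken from the earlier primary screen, cut at about 38% in these data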
Hits are given with their value; – = inactive; · = not tested or not shown; ! = a repeat was not active. This is a sample that favours compounds with a hit; in the whole collection about 1.3% have one here.

SMILES	NCOA1 inh	NCOA2 inhibitor	LRH-1 inv ag	Gli-Sufu antag	NR2F2 inh	NCOA3 inh	VP16 Luc counter	COUP-TFII conf
Cc1ccoc1C(=O)Nc1ccc(CC(=O)O)cc1	–	83.3	–	–	76.2	–	69.8	65.7
COc1ccc(OCC(=O)N2CCN(c3nnc(-c4ccc(C)cc4)c4ccccc34)CC2)cc1	–	–	–	–	38	–	–	–
O=c1cc[nH]c2ccc(Cl)cc12	–	–	–	–	–	–	·	·
Nc1ccc(Oc2c(Cl)cccc2Cl)nc1	–	–	–	–	–	–	·	·
Nc1ccc2c(c1)C(=O)C(=O)c1ccccc1-2	85	94	105	–	102	93	97	110
COc1ccc(S(=O)(=O)N/N=C\c2ccc3c(c2)OCO3)c(OC)c1	–	–	–	–	48	–	–	–
Cn1c(=O)c(=O)n(C)c2cc(S(=O)(=O)N3CCN(Cc4ccc5c(c4)OCO5)CC3)ccc21	·	–	·	·	–	·	·	·
c1ccc(C(Cc2nc(-c3ccncc3)no2)c2ccccc2)cc1	–	–	–	–	56	–	–	41
CN(C)S(=O)(=O)N1CCc2ccc(NC(=O)c3ccc(C(F)(F)F)cc3)cc2C1	–	–	–	–	56.0	–	–	–
CC(=NCc1ccco1)c1c(C)[nH]n(-c2nc3ccccc3s2)c1=O	–	–	–	–	62	–	–	–
O=C(NNC(=O)c1ccccc1O)c1ccc(Cl)c(S(=O)(=O)N2CCc3ccccc32)c1	–	–	–	63.0	48.4	–	–	39.3
NS(=O)(=O)c1ccc(NC(=O)CSc2nnc(-c3cccs3)o2)cc1	·	–	·	·	–	·	·	·
COC(=O)CC1=C(c2ccc([N+](=O)[O-])cc2)CCC1=O	–	–	–	–	–	–	·	·
Cc1ccc(CNC(=O)OC(C)(C)C)c(/C=C/S(=O)(=O)NCCc2ccccc2)c1	·	–	·	·	–	·	·	·
O=C(NCCNc1ccc(Cl)cc1[N+](=O)[O-])c1ccccc1F	–	–	–	–	–	–	·	·
O=C1[C@@H](CCc2ccccc2)[C@@H]2c3ccccc3C=NN2[C@@H]2c3ccccc3C=NN12	·	–	·	·	–	·	·	·
CC(=O)c1ccc2c(c1)N(Cc1ccccc1Cl)C(=O)C(C)S2 (centres undefined)	–	–	–	·	84.3	–	–	–
Cc1ccc(NC(=O)Cc2ccc(OC(F)F)cc2)c(S(=O)(=O)N2CCOCC2)c1	·	–	·	·	–	·	·	·
CCS(=O)(=O)c1ncc(Cl)c(C(=O)Nc2ccc(S(=O)(=O)N3CCC(C)CC3)cc2)n1	–	–	–	–	48.3	–	76.3	62.9
COc1ccc(-c2cc3nc(NCc4ccc(N(C)C)cc4)n(C)c(=O)c3s2)cc1OC	–	–	–	·	39	–	–	56
COc1ccc(NC(=O)C2Cc3c(-c4ccccc4Oc4ccccc4)ccnc3O2)cc1OC (centres undefined)	–	–	–	·	64	–	–	–
OCCN(CCO)CC(O)COc1ccc(Br)cc1 (centres undefined)	–	–	–	–	–	–	·	·
CC(=O)N1CCN(C(=O)CN2C(=O)NC(C)(c3ccc4ccccc4c3)C2=O)CC1 (centres undefined)	–	–	–	–	–	–	·	·
O=C(CNc1cccc(S(=O)(=O)N2CCCCC2)c1)Nc1cccc(F)c1	–	–	–	–	–	–	·	·
Cc1cccc(C)c1NC(=O)CCCSc1nnnn1C	–	–	–	–	–	–	·	·
SMILES	NCOA1 inh	NCOA2 inhibitor	LRH-1 inv ag	Gli-Sufu antag	NR2F2 inh	NCOA3 inh	VP16 Luc counter	COUP-TFII conf
CCOC(=O)[C@@]12CCCC=C1N(CCc1ccc(Cl)cc1)C(=O)[C@H]2CC(=O)N1CCN(C(=O)c2ccco2)CC1	·	–	·	·	39.0	·	–	–
O=C(c1cc(COc2c(F)cccc2F)on1)N1CCC(c2ccncc2)CC1	–	–	–	–	60	–	–	47
Nn1c(SCc2cccc3ccccc23)nnc1-c1cc(-c2ccc(Cl)cc2)n[nH]1	·	–	·	·	–	·	·	·
CCOC(=O)COc1ccc(S(=O)(=O)NCc2ccco2)cc1	–	–	–	–	–	–	·	·
CN(CC(=O)Nc1ccc(Cl)cc1)C(=O)c1cccc(S(=O)(=O)N2CCN(Cc3ccccc3)CC2)c1	–	–	–	–	37	–	–	–
Cc1ccc(C(=O)Nc2cccc3ccccc23)cc1	–	–	–	–	–	–	·	·
COc1ccc2cc3[n+](cc2c1OC)CCc1cc2c(cc1-3)OCO2	–	–	–	61	53	–	14!	54!
CC(=O)OCCCN1CCC2(CCCCC2)C1=O	·	–	·	·	–	·	·	·
CC(=O)N(CCc1ccccc1)c1ccc2c(c1)C1CC2CCN1C(=O)OCc1ccccc1 (centres undefined)	–	–	–	·	37.9	–	–	–
Cc1ccc(OCCN2CCN(C(=O)CCC(=O)Nc3nnc(C(C)C)s3)CC2)cc1	–	–	–	–	41.3	–	–	–
CN(C)c1ccc(/C=C/c2nc3ccccc3s2)cc1	–	54	–	–	69	64	52	82
Nc1nc2ncc(CNc3ccc(C(=O)N[C@@H](CCC(=O)O)C(=O)O)cc3)nc2c(=O)[nH]1	–	–	–	–	–	–	·	·
COC(=O)CSc1nc(N)c(C#N)c(-c2ccco2)c1C#N	–	–	–	–	–	–	·	·
CC(C)(C)C(=O)Nc1ccc(NC(=O)c2ccco2)nc1	79	82	75	80	84	78	78	95
COc1ccc(Cn2cc(COC(=O)Nc3ccc(F)cc3)nn2)cc1	·	–	·	·	–	·	·	·
COC(=O)c1ccc(C=NNC(=O)c2cc(-c3ccc(C)c(C)c3)n[nH]2)cc1	·	–	·	·	–	·	·	·
COc1ccc(-c2nc3ccccc3n2Cc2ccccc2)cc1	–	–	–	–	–	–	·	·
COc1ccc(C(=O)OCCN2CCN(C3CN(Cc4cn(Cc5cccc(C)c5)nn4)S(=O)(=O)C3)CC2)cc1OC (centres undefined)	·	–	·	·	47	·	–	–
CC(c1ccccc1)N1CC[C@H]2C=CC[C@@H](C(=O)Nc3cccc(Cl)c3)[C@H]2C1=O (some centres undefined)	·	·	·	·	–	·	·	·
O=C(C1=C[C@@H](c2coc3ccccc3c2=O)C[C@@H](OCc2ccc(CO)cc2)O1)N1CCN(Cc2ccc3c(c2)OCO3)CC1	–	–	–	–	–	–	·	·
CN(C(=O)c1cccc(NC(=O)Cc2ccc(NC(=O)C3CCCN(C(=O)CCc4ccccc4)C3)cc2)c1)C1CCC1 (centres undefined)	–	–	–	–	48.3	–	–	–
Cc1cccc(N2CCN(C(=O)C3CCC(CNS(=O)(=O)c4cccs4)CC3)CC2)c1C (centres undefined)	–	–	–	–	51	–	–	–
Cc1onc(-c2ccc(Cl)cc2)c1-c1ccn(S(=O)(=O)c2ccccc2)n1	·	–	·	·	–	·	·	·
O=C(Nc1nc(-c2cc(F)ccc2F)cs1)C1=NN(c2ccccc2)C(=O)CC1	–	–	–	–	–	–	·	·
CCN(CC)S(=O)(=O)c1ccc(NC(=O)Nc2cccc(C(F)(F)F)c2)cc1	–	–	–	–	75.4	–	–	–
CCCCCCC(=O)N(O)C1CC(=O)N(c2ccc(Br)cc2)C1=O (centres undefined)	–	–	–	–	40	–	–	52
Cc1ccc2c(c1)C(CS(=O)(=O)NCCc1ccccc1)NC2 (centres undefined)	·	–	·	·	–	·	·	·
